Test results reported in PubChem BioAssay AID1220 (Sanford-Burnham Center for Chemical Genomics, 2008).
Among all 190,000 compounds or so, about 1,300 (0.68%) were called active. The full list was thinned out, with actives kept by preference. Values without a mark were called inactive. Cut-off read from the data, not from the text of the source: active = inhibition above about 50%; inactive = the rest.

These compounds were tested against Mannose-6-phosphate isomerase (Homo sapiens) (UniProt P34949) (assay: human PMI inhibitors, high substrate, primary screen, biochemical, fluorescence intensity, high mannose 6-phosphate (AID 1220)). Conditions: recombinant PMI enzyme, coupled fluorescence intensity; at 20 µM; active compounds read high.
Mannose-6-phosphate isomerase (Homo sapiens), sequence (P34949 whole entry, looked up): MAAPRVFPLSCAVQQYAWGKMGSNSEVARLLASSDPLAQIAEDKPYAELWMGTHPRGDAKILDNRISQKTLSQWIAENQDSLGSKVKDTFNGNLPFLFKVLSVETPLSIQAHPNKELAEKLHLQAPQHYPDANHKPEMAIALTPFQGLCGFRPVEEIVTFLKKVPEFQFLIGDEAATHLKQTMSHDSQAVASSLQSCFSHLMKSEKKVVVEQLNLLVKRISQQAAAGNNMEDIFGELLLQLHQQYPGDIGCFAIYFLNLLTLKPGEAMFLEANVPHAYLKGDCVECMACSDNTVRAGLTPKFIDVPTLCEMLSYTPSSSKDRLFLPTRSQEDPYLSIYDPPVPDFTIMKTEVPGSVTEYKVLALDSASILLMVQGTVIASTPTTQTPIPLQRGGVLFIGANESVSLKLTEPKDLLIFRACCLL

Row | Compound | inhibition
1 | O=C(CCCN1C(=O)c2ccccc2C1=O)Nc1c2c(nc3c1CCC3)CCC2 | -20.1%
2 | Cc1ccccc1C(=O)Nc1ccc2c(C#N)c3nc4ccccc4nc3n2c1 | 6.1%
3 | CC(C)c1ccc(S(=O)(=O)/N=C2/C=C(Sc3ncn[nH]3)C(=O)c3ccccc32)cc1 | 80% (active)
4 | COc1ccc(-n2c(CSc3nc(C)cc(C)n3)nnc2SCC(=O)Nc2nccs2)cc1 | 1.3%
5 | COc1cc(/C=C(/C#N)c2nc3ccccc3c(=O)[nH]2)ccc1O | 13.6%
6 | CCOC(=O)c1c(C)oc2c1c(C(c1cccnc1)N1CCN(C)CC1)c(O)c1ccccc12 (centres undefined) | 28.8%
7 | COc1ccc(O)c(/C=N/NC(=O)c2ccc(CSc3nc(C)cc(C)n3)cc2)c1 | -12.2%
8 | Cc1onc(-c2c(F)cccc2Cl)c1C(=O)OCC(=O)Nc1c(C)n(C)n(-c2ccccc2)c1=O | -18.7%
9 | CC1(C)OC(C)(C)/C(=C/Nc2ccccc2)C1=O | 0.4%
10 | CSc1nc(Cl)cc(Nc2ccccc2N)n1 | -3%
11 | CCOC(=O)c1nn(-c2ccccc2)c(=O)c2c(NC(C)=O)scc12 | 0%
12 | O=C(Cn1nc(C(F)(F)F)c2c1CCC2)NCc1ccc(Cl)cc1 | -8.7%
13 | COc1ccc(Oc2coc3cc(OC(=O)/C=C/c4ccc(F)cc4)ccc3c2=O)cc1 | -6.3%
14 | Nc1cc(=O)[nH]c(SCc2nnc(-c3ccccc3)o2)n1 | -0.3%
15 | CCCC[n+]1ccn(C2=C([O-])c3ccccc3C(=O)/C2=N\S(=O)(=O)c2ccccc2)c1 | 46.3%
16 | CCOC(=O)CCC(NC(=O)CCCCCCCCC(=O)NC(CCC(=O)OCC)C(=O)OCC)C(=O)OCC (centres undefined) | 6.1%
17 | CNC(=O)C(=O)NCCCN1CCOCC1 | -4.4%
18 | CC(C)c1ccc(C(=O)CSc2n[nH]c(-c3ccncc3)n2)cc1 | 4.3%
19 | N#C/C(=N\Nc1cc(Cl)cc(Cl)c1)c1nnc2n1CCCCC2 | 14.3%
20 | CCCCCCN1C(=O)C(O)=C(C(C)=O)C1c1ccc(Cl)cc1 (centres undefined) | 3.1%
21 | O=C(O)C1CC=CCC1C(=O)NCCc1csc(-c2ccccc2)n1 (centres undefined) | -17.1%
22 | Cc1ccc(-n2c(=S)[nH]c3sc4c(c3c2=O)CCc2ccccc2-4)cc1 | 24.1%
23 | COCc1c(C#N)c(NCCc2ccc(F)cc2)nc(C)c1[N+](=O)[O-] | 9.3%
24 | [O-]/C(=C(\C(=S)Nc1cccc2ccccc12)[n+]1ccccc1)c1cccs1 | 65.7% (active)
25 | CC(C)CCNC(=O)C(NS(=O)(=O)c1ccc2c(c1)c(=O)n(C)c(=O)n2C)c1ccccc1 (centres undefined) | -11.2%

Row | Compound | inhibition
26 | C#CCOC(=O)Nc1cccn(Cc2c(Cl)cccc2Cl)c1=O | -71%
27 | N#CC(C#N)=C1C=C2C=C(N3CCCCCC3)CCC2CC1 (centres undefined) | 50.6% (active)
28 | CC1(C)OC(C)(C)/C(=C/Nc2ccc(O)cc2)C1=O | 52.5% (active)
29 | CCN1CC=C2C(C#N)=C(N)C(C#N)(C#N)C(CCc3ccccc3)C2C1 (centres undefined) | 52.5% (active)
30 | CCN(CC)c1nc(-c2ccccn2)nc(-c2ccccc2)c1C#N | -5.4%
31 | Cc1ccccc1-c1nc(CN(Cc2c(C)nn(C)c2C)C2CC2)c(C)o1 | 5.6%
32 | Cc1nn(-c2ccccc2)c2[nH]c(=O)c(CNCCN3CCOCC3)cc12 | 4.3%
33 | O=C(O)c1ccccc1C(=O)Nc1ccccn1 | 7.2%
34 | CCN1CCN(C(=S)Nc2ccc3nc4n(c(=O)c3c2)CCCCC4)CC1 | -3.2%
35 | O=C1/C(=C\c2ccc(-c3ccccc3[N+](=O)[O-])o2)C(c2ccccc2)=NN1c1ccccc1 | -2.3%
36 | N#CC1(C#N)CC(C=O)=C(N)C1(C#N)CC(=O)c1ccc(F)cc1 (centres undefined) | 52.8% (active)
37 | COC(=O)c1c(NC(=O)c2ccco2)sc(C(=O)N(C)C)c1C | 1.2%
38 | CCCCN=C1C([N+](=O)[O-])=CC=C2C1=NC1(CCCCC1)N2O | 53% (active)
39 | O=C(c1ccncc1)N(c1ccc2oc3c(c2c1)CCCC3)S(=O)(=O)c1cccc([N+](=O)[O-])c1 | 6%
40 | COC(=O)c1sc2ccccc2c1-n1cccc1C(=O)C(=O)Nc1ccc(C)cc1 | 4.8%
41 | CCN(C(=O)CN1CCN(c2ccccc2)CC1)c1c(N)n(Cc2ccccc2)c(=O)[nH]c1=O | 7.8%
42 | COc1cc(C(=O)NCCSc2ccc(Br)cc2)cc(OC)c1OC | 5.3%
43 | O=S(=O)(Nc1nc2ccccc2nc1Cl)c1ccccc1 | -6.6%
44 | COc1ccc(NC(=S)Nc2ccccc2SC)c(OC)c1 | 20.7%
45 | Cc1ccc(O)c(N=Cc2cc(Cc3ccccc3)cc([N+](=O)[O-])c2O)c1 | 63.3% (active)
46 | O=c1n(-c2ccc(Br)cc2)cnn1-c1ncccc1[N+](=O)[O-] | -0.4%
47 | CO/N=C/CC(=O)c1cnc(-c2ccccc2)s1 | 57.6% (active)
48 | O=C(Oc1cccc2cccnc12)c1cccc([N+](=O)[O-])c1 | 44.3%
49 | CC1CCCC(NC(=O)CC2Nc3ccccc3NC2=O)C1C (centres undefined) | -4.1%
